# Records with an inconclusive call do not appear. Calls of active or inactive are those of the source. The calls were made as follows: active = hit-call score of the fitted dose curve at least 0.9, where 1 is the maximum; inconclusive = response in the unintended direction; inactive = score below 0.9.
# Assay: ATG_M_19_TRANS: Attagene TRANS-FACTORIAL HepG2 Assay for M19 Transcription Factor (Internal Marker) (AID 2282974)
# Settings: HepG2 Attagene TRANS-FACTORIAL M19 internal marker reporter
# Procedure: ATG_TRANS is a cell-based, multiplexed-readout assay that uses HepG2, a human liver cell line, with measurements taken at 24 hours after chemical dosing in a 24-well plate.ATG_M_19_TRANS is one of 30 assay component(s) measured or calculated from the ATG_TRANS assay. It is designed to make measurements of mRNA induction, a form of inducible reporter, as detected with fluorescence intensity signals by Reverse transcription polymerase chain reaction (RT-PCR) and Capillary electrophoresis technology.Data from the assay component ATG_M_19_TRANS was analyzed into 1 assay endpoint. This assay endpoint, ATG_M_19_TRANS, was analyzed in the positive analysis fitting direction relative to DMSO as the negative control and baseline of activity. Using a type of inducible reporter, measures of mRNA for gain-of-signal activity can be used to understand the background control at the transcription factor-level as they relate to the gene . Furthermore, this assay endpoint can be referred to as a secondary readout, because this assay has produced multiple assay endpoints where this one serves a background control function. To generalize the intended target to other relatable targets, this assay endpoint is annotated to the background measurement intended target family, where the subfamily is internal marker.
# Human liver HepG2 cells are transiently transfected with multiple reporter transcription units (MRTUs) in 6-well plates using FuGene 6 reagent (Roche; 3 ml FuGene/1 mg DNA). The MRTU constructs are regulated by a cis-regulating element (promoter). […] A major difference between the CIS and TRANS system is that in CIS activities of endogenous TFs are measured, whereas the TRANS assay evaluates changes in activities of exogenous, chimeric NR-Gal4 proteins. […] At the end of 24 hour incubation, total RNA was isolated using TriZol reagent (Invitrogen). The isolated RNA is then reverse-transcribed using oligo(dT) primer and Mo-MLV reverse transcriptase (Invitrogen) with DNAse I (Ambion) treatment for 30 min. The one-tenth of the produced cDNA was amplified by PCR using Taq DNA polymerase (Invitrogen) and two reporter sequence-specific primers. The PCR products were fluorescently labeled by primer extension with 6-arboxyfluorescein (6-FAM) 5'-labeled reporter sequence-specific primer (2 min at 95 C, 20 s at 68 C and 10 min at 72 C) and these products were digested with 5U of HpaI (New England Biolabs) for 2h at 37 C. The fragments were purified using Qiaquick PCR columns (Qiagen), analyzed on an ABI 3130xL genetic analyzer (Applied Biosystems) with peak positions identified by using a set of X-rhodamine (ROX)-labeled MapMarker1000 molecular weight standards (BioVentures). The raw capillary electrophoresis data was processed using Attagraph software (Attagene).
row,SMILES,outcome
1,O=C(O)C(F)(F)C(F)(F)C(F)F,inactive
2,O=C(O)C(F)(OC(F)(F)C(F)(OC(F)(F)C(F)(F)C(F)(F)F)C(F)(F)F)C(F)(F)F (stereo not given),inactive
3,CCCCCCOC(=O)c1ccccc1,inactive
4,O=S(=O)(OCC(F)F)C(F)(F)F,inactive
5,O=C(O)C(F)(F)C(F)(F)C(F)(F)C(F)(F)C(F)(F)C(F)(F)C(F)(F)C(F)(F)C(F)(F)C(F)(F)C(F)(F)C(F)(F)F,inactive
6,FC(F)(F)C(F)(F)C(F)(F)C(F)(F)C(F)(F)C(F)(F)C(F)(F)I,inactive
7,Cc1cc(C)cc(O)c1,inactive
8,CC(C)c1ccccc1N,inactive
9,C=C(C)C(=O)OCC(F)(F)C(F)(F)C(F)(F)C(F)(F)C(F)(F)C(F)(F)C(F)(F)F,inactive
10,O=C(O)C(F)(OC(F)(F)C(F)(OC(F)(F)C(F)(OC(F)(F)C(F)(F)C(F)(F)F)C(F)(F)F)C(F)(F)F)C(F)(F)F (stereo not given),inactive
11,C=CC(=O)OCC(F)(F)C(F)(F)C(F)(F)C(F)(F)C(F)(F)C(F)(F)C(F)(F)F,inactive
12,c1ccc(-c2ccccc2-c2ccccc2)cc1,inactive
13,FC(F)(F)C(F)(F)C(F)(F)C(F)(F)C(F)(F)CCI,inactive
14,FC1CC(F)(F)C(F)(F)C1(F)F (stereo not given),inactive
15,O=C(O)C(F)(F)C(F)(F)C(F)(F)F,inactive
16,CCCCCCCCC(F)(F)C(F)(F)C(F)(F)C(F)(F)C(F)(F)C(F)(F)F,inactive
17,OCCCC(F)(F)C(F)(F)C(F)(F)F,inactive
18,C=CC(=O)OCC(F)(F)C(F)(F)C(F)(F)C(F)(F)COC(=O)C=C,inactive
19,O=C(CC(=O)C(F)(F)C(F)(F)F)C(F)(F)F,inactive
20,Nc1ccc([N+](=O)[O-])cc1O,inactive

row,SMILES,outcome
1,O=P(O)(O)OCCC(F)(F)C(F)(F)C(F)(F)C(F)(F)C(F)(F)C(F)(F)F,inactive
2,CCCCNc1ccccc1,inactive
3,FC(F)(F)C(F)(F)C(F)(F)C(F)(F)C(F)(F)C(F)(F)CC1CO1 (stereo not given),inactive
4,COC(=O)C1CCC(C(=O)OC)CC1 (stereo not given),inactive
5,C=CC(F)(F)C(F)(F)C(F)(F)C(F)(F)C(F)(F)C(F)(F)C(F)(F)C(F)(F)F,inactive
6,O=C(OCCOCCOCCOC(=O)c1ccccc1)c1ccccc1,inactive
7,FC(F)(F)C(F)(F)CNCC(F)(F)C(F)(F)F,inactive
8,CCCCC(CC)COP(=O)(O)OCC(CC)CCCC (stereo not given),inactive
9,OCC(F)(F)C(F)(F)C(F)(F)C(F)(F)C(F)(F)C(F)F,inactive
10,FC(F)(I)C(F)(F)C(F)(F)C(F)(F)I,inactive
11,O=C(C=Cc1ccccc1)OCC=Cc1ccccc1,inactive
12,CCCCCCOC(=O)c1ccccc1O,inactive
13,FC(F)(F)C(F)(F)C(F)(F)C(F)(F)CCI,inactive
14,O=S(=O)(O)C(F)(F)C(F)(F)C(F)(F)C(F)(F)C(F)(F)C(F)(F)C(F)(F)F,inactive
15,CC(Cc1ccc(O)c(O)c1)C(C)Cc1ccc(O)c(O)c1 (stereo not given),inactive
16,C1COCCN1,inactive
17,CCC(=O)OCCc1ccccc1,inactive
18,CC/C=C\CCOC(=O)c1ccccc1,inactive
19,CCCCCC=O,inactive
20,FC(F)(F)C(F)(F)C(F)(F)C(F)(F)C(F)(F)C(F)(F)C(F)(F)Br,inactive
